# Test results reported in PMC6919601, “Identification of Plasmodium dipeptidyl aminopeptidase allosteric inhibitors by high throughput screening” (PLoS ONE, 2019).
# Where “and” joins values, the source holds several entries; their conditions need not be identical. Equal entries are not always repeated. Screen size: about 110,000 compounds; about 230 (0.21%) showed an effect of 50% or more. The sample holds strong results, similar compounds and a random draw of the others, so the mix is not that of the screen.
# Biological target: DPAP1 (Plasmodium falciparum, UniProt Q8IIJ9)
# Assay: primary screen, percent inhibition; read by cleavage of a fluorogenic dipeptide substrate; higher = more effect of the substance
# Parameters: species or system P. falciparum D10 trophozoite lysates; single well
# 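Note: 30 min substrate incubation versus DMSO and 10 µM JCP410 controls.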
# Sequence of DPAP1 (Q8IIJ9 whole entry, looked up): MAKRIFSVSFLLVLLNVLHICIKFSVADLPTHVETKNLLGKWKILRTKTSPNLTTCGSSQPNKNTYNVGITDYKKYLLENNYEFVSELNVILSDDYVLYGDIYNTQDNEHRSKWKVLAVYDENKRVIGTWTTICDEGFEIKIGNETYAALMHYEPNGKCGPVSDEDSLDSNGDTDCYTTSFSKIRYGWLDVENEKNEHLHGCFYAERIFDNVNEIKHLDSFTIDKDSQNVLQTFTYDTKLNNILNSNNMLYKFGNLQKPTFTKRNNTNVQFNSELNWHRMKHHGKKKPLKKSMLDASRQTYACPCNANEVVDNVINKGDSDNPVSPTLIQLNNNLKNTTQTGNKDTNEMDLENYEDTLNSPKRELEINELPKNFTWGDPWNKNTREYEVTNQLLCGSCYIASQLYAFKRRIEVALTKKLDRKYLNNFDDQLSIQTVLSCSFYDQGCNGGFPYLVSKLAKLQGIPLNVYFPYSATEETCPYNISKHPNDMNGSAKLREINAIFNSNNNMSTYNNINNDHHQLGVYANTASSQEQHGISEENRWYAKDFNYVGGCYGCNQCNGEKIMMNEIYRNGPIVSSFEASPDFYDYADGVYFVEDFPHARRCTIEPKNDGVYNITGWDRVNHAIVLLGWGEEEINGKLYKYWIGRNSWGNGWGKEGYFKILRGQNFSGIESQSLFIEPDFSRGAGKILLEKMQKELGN
row,Structure (SMILES),% Inhibition @ 10 uM
1,COCCN(Cc1ccco1)C(=O)c1cc2c(Cl)nc3ccccc3c2s1,3.88%
2,Cc1ccc(-c2nc3c4ccccc4nc(S)n3n2)cc1,-7.62%
3,Cc1onc(-c2ccccc2Cl)c1C(=O)NCc1ccc2c(c1)OCO2,-6.92%
4,CCn1nc(C)c(C(=O)Nc2ccn(Cc3ccccc3)n2)c1C,3.21%
5,COCCN1C(=O)/C(=C/c2ccccc2)S/C1=N\c1ccccc1,-4.21%
6,CSc1nc2n(n1)C(c1ccc(F)c(Br)c1)C1=C(O)CC(C)(C)CC1=N2 (stereo not drawn),-1.62%
7,COc1ccccc1-c1nnc2sc(/C=C/c3ccccc3)nn12,6.01%
8,CCc1cccc(C)c1NC(=O)c1cc(OC)cc(OC)c1,15.2%
9,CN(C)c1ccc(NC(=O)Nc2ccc(Cl)cc2)cc1,0.51%
10,COc1cc2c(cc1OC)C(C(=O)N1CCC(C)CC1)C(c1cccnc1)N(C)C2=O (stereo not drawn),1.83%
11,Cc1cc(-c2ccc([N+](=O)[O-])cc2)nc2ccc3ccccc3c12,-0.239%
12,CN(C)CCN(Cc1ccccc1)c1ncnc2onc(-c3ccc(F)cc3)c12,-2.52%
13,Cc1nn(C)c(C)c1/C=C(/C(=O)C(C)C)n1cncn1,0.00706%
14,c1ccc2c(Cc3nn[nH]n3)c[nH]c2c1,85%
15,CC(C)C(=O)NC(c1ccc(Cl)cc1)c1ccc2cccnc2c1O (stereo not drawn),-8.88%
16,CCc1ccc(CNC(=O)NCc2noc3ccc(C)cc23)cc1,2.19%
17,O=C(Nc1nccs1)c1ccc(COc2ccccc2Cl)o1,-5.98%
18,CC1=CC2=NC(=O)/C(=C\c3ccc(OCc4ccccc4C)cc3)C(=N)N2O1,3.63%
19,Cc1ccc(C2C(C#N)=C(N)SC(N)=C2C#N)c(C)c1,27.4%
20,CCOc1ccc(S(=O)(=O)N2CCSC2c2ccc(OC)c(OC)c2)cc1 (stereo not drawn),25.4%
21,CCc1ccc(NC(=O)C2CCN(S(=O)(=O)c3cc(Cl)ccc3Cl)CC2)cc1,-4.06%
22,Nn1c(S)nnc1-c1ccccc1,1.63%
23,CC(C)Oc1ccc(C(=O)CCNC(C(=O)O)C(C)C)cc1 (stereo not drawn),59.7%
24,CCOc1ccc(C2CC(=O)N3CN(C)CSC3=C2C#N)cc1OC (stereo not drawn),47.5%
25,COc1ccc(C2=N/C(=C\c3cccc(C(F)(F)F)c3)C(=O)O2)cc1OC,6.11%
26,COc1cccc(C2=NS(=O)(=O)N(C)C(C(=O)N3CCCC3)=C2)c1,3.92%

row,Structure (SMILES),% Inhibition @ 10 uM
1,OC(COc1cccc2ccccc12)CN1CCN(CC(O)COc2cccc3ccccc23)CC1 (stereo not drawn),51.4%
2,Cc1ccc(-c2csc(C3C(N)=NC(S)=C(C#N)C34CCCCC4)n2)cc1 (stereo not drawn),89.8%
3,Cc1ccc2nc3c(cc(C(=O)NCC4CCCO4)c(=N)n3C3CCCCC3)c(=O)n2c1 (stereo not drawn),3.6%
4,Cn1c(=O)c2c(nc(CN3CCc4ccccc4C3)n2CCCc2ccccc2)n(C)c1=O,59.1%
5,COc1ccc(Br)cc1C1CC(=O)N2CN(Cc3ccco3)CSC2=C1C#N (stereo not drawn),60.5%
6,CCOc1ccc(C(=O)CCNC(C(=O)O)C(C)CC)cc1 (stereo not drawn),71%
7,COC(=O)/C(C#N)=C/c1ccc(C)o1,-0.256%
8,CCOc1ccc(Nc2nc(-c3cccs3)cs2)cc1,-1.37%
9,NC(=O)c1c(NC(=O)C2CC2)sc2c1CCCCC2,50.4%
10,COCc1cc(C)nc(S)c1C#N,43.7% and 44.2%
11,COc1cc(CN(C(=S)NCC(=O)NC2CCCC2)C2CCCC2)cc(OC)c1OC,1.27%
12,O=C(CCN1C(=O)c2ccccc2C1=O)NCC1CCCO1 (stereo not drawn),-0.349%
13,O=c1c2c3c(sc2[nH]c(=S)n1-c1ccccc1)CN(Cc1ccccc1)CC3,57.7%
14,CC(C)C[C@H](NC(=O)OCc1ccccc1)C(=O)NCC(=O)CN(Cc1ccco1)C(=O)OC(C)(C)C,-7.36%
15,O=C(Nc1cnn(Cc2ccccc2)c1)C1CCCC1,-1.78%
16,O=C(c1cccs1)c1conc1C(=O)c1ccc(Br)cc1,93.8%
17,Cc1cc(C(F)(F)F)nn1CC(=O)Nc1sc2c(c1C#N)CCCCC2,2.76%
18,Cc1cc(Br)ccc1OCC(=O)O/N=C(\N)c1cccnc1,-6.94%
19,CC(=O)C1=C(C)OC(N)=C(C#N)C1c1cc2c(cc1[N+](=O)[O-])OCO2 (stereo not drawn),-1.29%
20,Cc1cccc(NS(=O)(=O)c2ccccc2)n1,-3.56%
21,O=C(CCC1CCCCC1)NC1(C(F)(F)F)NC(=O)N(Cc2ccccc2)C1=O (stereo not drawn),-3.33%
22,N#CC1=C(N)SC(N)=C(C#N)C1c1ccc(Cl)c(Cl)c1,40.5%
23,O=C(Nc1ccc([N+](=O)[O-])cc1)c1ccc(-c2ccccc2)cc1,2.62%
24,Cc1nc(SCC(N)=O)c(C#N)c(C)c1C,-0.239%
25,COc1ccc2cc3cc(C(=O)NCCN4CCN(Cc5ccccc5)CC4)sc3nc2c1,94.4%
